Reference: the supplement of paper PMC12494721
Counter-ions that a name gives are not always drawn.

Experiments:
Conditions in all cases: incubation time: 27 h, anaerobic, 37 °C;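 for the amine columns active = adjusted P below 0.05 in both replicates with a change the same way and a mean fold change under 0.8 or over 1.25; inactive = the rest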
[1] = tested on: Clostridium sporogenes DSM 1664; test: growth (OD595) fold change vs plate DMSO controls (fold change (ratio)); higher = more growth
Outline: (§1)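 Anaerobic mGAM cultures in 96-well plates were grown for 27 h at 37 °C, and absorbance was then read at 595 nm. After blank and compound background correction with 20 µM compound solutions in water, a calibration factor of 5 gave OD. Growth is the fold change relative to the median of each plate's DMSO controls. Values are means of 2 biological replicates, with fold changes above 1.5 set to NA.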

Escherichia coli IAI1 [2] = test: as above
Outline: as §1

[3] = tested on: Klebsiella aerogenes DSM 30053; test: as above
Outline: as §1

[4] = tested on: Ruminococcus gnavus DSM 108212; test: as above
Outline: as §1

[5] = tested on: Klebsiella aerogenes DSM 30053; test: fold change of Histamine concentration vs plate DMSO controls (fold change (ratio)); higher = more amine produced, active = hit call of the paper (significant change in both replicates, either direction)
Outline: (§2)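 Each value is the fold change relative to DMSO-only wells on the same plate. Four gut bacterial strains were grown anaerobically in mGAM at 37 °C for 27 h in 80 µL wells, starting at OD 0.1 before a 1:1 dilution, with compounds at 20 µM final (sweeteners 50 µM). Whole cultures were extracted with cold acetonitrile/methanol containing 0.1% formic acid, centrifuged, and amines were quantified by LC–triple-quadrupole MS (dynamic MRM) against external calibration curves with within-batch drift correction. Values are means of 2 biological replicates.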

[6] = tested on: Clostridium sporogenes DSM 1664; test: fold change of Tryptamine concentration vs plate DMSO controls (fold change (ratio)); higher = more amine produced, active = hit call of the paper (significant change in both replicates, either direction)
Outline: as §2

[7] = tested on: Ruminococcus gnavus DSM 108212; test: as above
Outline: as §2

Escherichia coli IAI1 [8] = test: fold change of Putrescine concentration vs plate DMSO controls (fold change (ratio)); higher = more amine produced, active = hit call of the paper (significant change in both replicates, either direction)
Outline: as §2

[9] = tested on: Klebsiella aerogenes DSM 30053; test: as above
Outline: as §2

Escherichia coli IAI1 [10] = test: fold change of Cadaverine concentration vs plate DMSO controls (fold change (ratio)); higher = more amine produced, active = hit call of the paper (significant change in both replicates, either direction)
Outline: as §2

[11] = tested on: Klebsiella aerogenes DSM 30053; test: as above
Outline: as §2

[12] = tested on: Ruminococcus gnavus DSM 108212; test: fold change of 2-Phenylethylamine concentration vs plate DMSO controls (fold change (ratio)); higher = more amine produced, active = hit call of the paper (significant change in both replicates, either direction)
Outline: as §2

SMILES | growth [1] | growth (Escherichia coli IAI1 [2]) | growth [3] | growth [4] | fold change of Histamine concentration [5] | fold change of Tryptamine concentration [6] | fold change of Tryptamine concentration [7] | fold change of Putrescine concentration (Escherichia coli IAI1 [8]) | fold change of Putrescine concentration [9] | fold change of Cadaverine concentration (Escherichia coli IAI1 [10]) | fold change of Cadaverine concentration [11] | fold change of 2-Phenylethylamine concentration [12]
CCCCOCCOCCOCc1cc2c(cc1CCC)OCO2 [Piperonyl butoxide] (20 µM) | 1.04 | 1.09 | 1.09 | 1.06 | 0.916 (inactive) | 1.04 (inactive) | 1.07 (inactive) | 0.998 (inactive) | 0.999 (inactive) | 0.972 (inactive) | 1.02 (inactive) | 1.17 (inactive)
COc1cc(Nc2c(C#N)cnc3cc(OCCCN4CCN(C)CC4)c(OC)cc23)c(Cl)cc1Cl [Bosutinib] (20 µM) | 0.991 | 0.99 | 1.05 | 1.16 | 0.973 (inactive) | 0.96 (inactive) | 0.942 (inactive) | 1.02 (inactive) | 1 (inactive) | 1.02 (inactive) | 1.01 (inactive) | 0.989 (inactive)
Cn1cc(C(=O)Nc2ccccc2-c2cc(F)c(F)c(F)c2)c(C(F)F)n1 (20 µM) | 1.04 | 0.97 | 0.98 | 0.98 | 1.02 (inactive) | 1.03 (inactive) | 0.986 (inactive) | 1.02 (inactive) | 1.02 (inactive) | 1.01 (inactive) | 0.989 (inactive) | 0.966 (inactive)
CN(C)CCN(Cc1cccs1)c1ccccn1 [Methapyrilene hydrochloride] (20 µM) | 1.04 | 1 | 1 | 1.2 | 0.994 (inactive) | 1.02 (inactive) | 1.05 (inactive) | 0.892 (inactive) | 0.993 (inactive) | 1.18 (inactive) | 0.985 (inactive) | 1.08 (inactive)
C#C[C@]1(O)CC[C@H]2[C@@H]3CCc4cc(O)ccc4[C@H]3CC[C@@]21C [Ethinylestradiol] (20 µM) | 1.22 | 1.04 | 1.07 | 1.05 | 1.01 (inactive) | 1.01 (inactive) | 0.972 (inactive) | 1.05 (inactive) | 0.998 (inactive) | 1.01 (inactive) | 1.01 (inactive) | 0.936 (inactive)
CCc1oc2ccccc2c1C(=O)c1cc(I)c(O)c(I)c1 [Benziodarone] (20 µM) | 0.283 | 0.975 | 1.01 | 0.707 | 1.03 (inactive) | 0.0565 (active) | 0.468 (active) | 1.03 (inactive) | 1.01 (inactive) | 1.05 (inactive) | 1.01 (inactive) | 0.489 (inactive)
O=C(N[C@H](CO)[C@H](O)c1ccc([N+](=O)[O-])cc1)C(Cl)Cl [Chloramphenicol] (20 µM) | 1.25 | 0.0503 | 0.0799 | 1.08 | 0.0535 (active) | 0.64 (inactive) | 0.168 (active) | 0.245 (active) | 0.512 (active) | 0.0844 (active) | 0.383 (active) | 0.182 (active)
C=CC[N@@+]12CC[C@@]34c5ccccc5N5/C=C6/[C@H]7C[C@H]8[C@@]9(CC[N@@+]8(CC=C)C/C7=C/CO)c7ccccc7N(/C=C(/[C@@H](C[C@@H]31)/C(=C\CO)C2)[C@H]54)[C@@H]69 [Alcuronium chloride] (20 µM) | 1.09 | 0.982 | 1.01 | 1.26 | 1.04 (inactive) | 1.03 (inactive) | 1.05 (inactive) | 1.12 (inactive) | 0.99 (inactive) | 0.915 (inactive) | 1.02 (inactive) | 1.07 (inactive)
COc1ccc2cc([C@@H](C)C(=O)O)ccc2c1 [(R) Naproxen sodium salt] (20 µM) | 0.979 | 1.08 | 1.07 | 0.811 | 1.03 (inactive) | 1.07 (inactive) | 1.05 (inactive) | 0.951 (inactive) | 0.974 (inactive) | 0.956 (inactive) | 1 (inactive) | 1.11 (inactive)
CC(=O)N[C@@H](CS)C(=O)O [Acetylcysteine] (20 µM) | 0.935 | 1.07 | 0.967 | 0.985 | 1.14 (inactive) | 1.07 (inactive) | 0.993 (inactive) | 1.03 (inactive) | 1.02 (inactive) | 1.02 (inactive) | 0.987 (inactive) | 1 (inactive)
Cc1ncc(C[n+]2csc(CCO)c2C)c(N)n1 [Thiamine hydrochloride] (20 µM) | 0.972 | 0.961 | 1.01 | 1.14 | 0.968 (inactive) | 1.06 (inactive) | 0.914 (inactive) | 1.01 (inactive) | 0.998 (inactive) | 1.01 (inactive) | 1.01 (inactive) | 0.868 (inactive)
O=c1oc2ccccc2c(O)c1Cc1c(O)c2ccccc2oc1=O [Dicumarol] (20 µM) | 0.886 | 0.961 | 1.04 | 0.883 | 1 (inactive) | 0.989 (inactive) | 0.949 (inactive) | 0.993 (inactive) | 1 (inactive) | 1.01 (inactive) | 1.01 (inactive) | 1.02 (inactive)
COc1ccccc1OCC(O)CO (stereo unspecified) [Guaifenesin] (20 µM) | 1.09 | 0.954 | 0.98 | 1.03 | 1.05 (inactive) | 1.04 (inactive) | 1.05 (inactive) | 1.04 (inactive) | 1.01 (inactive) | 0.991 (inactive) | 0.988 (inactive) | 1.1 (inactive)
